Results from PubChem BioAssay AID492993 (Johns Hopkins Ion Channel Center, 2010).
Out of some 4,900 compounds screened, about 200 (4.1%) were called active.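 Rule for the calls: active = thallium signal drop more than 5 SD beyond the mean of the no-compound control wells, seen in both duplicate plates; inactive = the rest.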 These entries were drawn from the full list.

Molecular target: Inward rectifier potassium channel 2 (Mus musculus) (UniProt P35561)
Assay: off-target Kir2.1 potassium flux block – cell-based, HEK293, thallium flux, selectivity assay for KCNK9 modulator project, confirmation (AID 492993);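 for inhibition: signal is fluorescence rise after thallium addition divided by baseline fluorescence; plate controls were assay buffer only for no effect and full block by chlorpromazine control for full effect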
Conditions: Kir2.1 cells, FluxOR thallium flux fluorescence, at 10 µM; active compounds read high

Chain of Inward rectifier potassium channel 2 (Mus musculus) (P35561 whole entry, looked up): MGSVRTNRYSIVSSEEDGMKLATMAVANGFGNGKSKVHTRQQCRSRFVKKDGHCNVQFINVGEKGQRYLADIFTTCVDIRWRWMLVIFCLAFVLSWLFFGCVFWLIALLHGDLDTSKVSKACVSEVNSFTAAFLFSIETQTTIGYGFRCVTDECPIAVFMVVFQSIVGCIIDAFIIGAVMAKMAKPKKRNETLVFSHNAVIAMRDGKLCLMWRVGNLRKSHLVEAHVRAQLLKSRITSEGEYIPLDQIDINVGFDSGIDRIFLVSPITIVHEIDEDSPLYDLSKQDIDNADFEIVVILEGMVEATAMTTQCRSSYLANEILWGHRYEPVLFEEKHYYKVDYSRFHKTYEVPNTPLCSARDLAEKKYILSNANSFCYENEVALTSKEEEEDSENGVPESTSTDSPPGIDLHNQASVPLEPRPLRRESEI

inhibition, inactive:
C=CCOc1ccc(/C=N/NC(=O)C(C)Sc2ccccn2)cc1OCC (stereo not drawn)
COc1ccccc1N1CCN(c2ncnc3sc(C)c(-c4ccccc4)c23)CC1
CCOC(=O)C(C)Sc1nc2ccccc2c(=O)n1CC1CCCCC1 (stereo not drawn)
Cc1ccccc1N1CCN(Cc2nc(Cc3ccccc3F)no2)CC1
Cc1ccc(CN(N=Nc2nonc2N)c2nonc2N)c(C)c1
CCOc1ccc2[nH]c(=O)c(CN(Cc3nnnn3CCc3ccccc3)CC3CCCO3)cc2c1 (stereo not drawn)
CCc1nnc(NS(=O)(=O)c2ccc(NC(=S)NC(=O)/C=C/c3cccs3)cc2)s1
Cc1ccc(NC2CCCN(C(=O)CCC3(C)CC3)C2)cc1C (stereo not drawn)
COC(=O)c1cc(NC2c3ccccc3C(=O)N2c2ccc(Cl)cn2)cc(C(=O)OC)c1 (stereo not drawn)
COc1ccc(/C=C2\CCc3ccccc3C2=O)c(OC)c1OC
O=C1N=C2SCCN2/C1=C\c1c(Cl)cccc1Cl
O=C(Nc1ccc(Cl)c(Cl)c1)N1CC=C(c2ccccc2)CC1
O=S(=O)(Nc1cccc(Oc2ccc(Cl)cc2)n1)c1ccc(F)cc1
COc1ccc(C(=O)C2CCCN(Cc3ccc4nonc4c3)C2)c(C)c1 (stereo not drawn)
CC1=NN(c2cccc(Cl)c2)C(=O)C12CC(C)=C(C)CS2 (stereo not drawn)
Cc1[nH]c2ccccc2c1CCN(Cc1cccs1)C(=S)NC(C)(C)C
Cc1nc(N2CCN(c3ccccn3)CC2)c2c(C)c(C(=O)Nc3ccc(F)c(Cl)c3)sc2n1
COc1ccc(NC(=O)CN(C)CC(=O)Nc2cccc(C(F)(F)F)c2)cc1
CCCC(=O)n1nc(NCc2ccc(OC)cc2)nc1NCc1ccc(OC)cc1
CCOC(=O)C1=C(C)Nc2sc(C(=O)c3ccc(Br)cc3)c(N)c2C1c1ccc(C(=O)OC)cc1 (stereo not drawn)
CCOC(=O)Cc1cc(=O)[nH]c(=O)[nH]1
COc1cccc(-c2cnc(OC(C)(C)C)nc2OC(C)(C)C)c1
CCOc1ccc(CN(Cc2ccco2)C(c2cccs2)c2nnnn2C(C)(C)C)cc1 (stereo not drawn)
CCOc1ccc(C2c3[nH]c4ccccc4c3CCN2Cc2cccn2-c2ncccn2)cc1 (stereo not drawn)
C[C@@]12C(=O)N(c3cccc(Br)c3)C(=O)N1[C@H](c1ccc(Cl)cc1)[C@@H]1C(=O)N(C3CCCCC3)C(=O)[C@@H]12
O=C(/C=C/NNC(=O)c1cccc(Br)c1)c1ccccc1
COc1ccc(CCNc2ncnc3c2nnn3Cc2ccccc2)cc1
CC(C)N(C(=O)CSc1nc(COc2ccccc2)nc2ccccc12)C(C)C
CCn1cnc2scc(-c3ccc(C)c(C)c3)c2c1=O
Cc1ccc(OS(=O)(=O)c2ccc(-c3csc(C)n3)s2)c(C)c1
COc1ccc(-c2n[nH]c3c2CN(C(=O)c2ccc(F)cc2)CC3)cc1
Cc1cc2ccccn2c1C(=O)c1cccc(F)c1
Cn1nc(-c2ccccc2)c(CSc2cccc(Cl)c2)c1Cl
Cc1cccc(NC(=O)c2sc3nc4c(c(-c5ccco5)c3c2N)CCC4)c1
CCC(C)(C)n1nnnc1C(c1cccs1)N1CCN(c2nc3ccccc3s2)CC1 (stereo not drawn)
COc1ccc(C2CC(c3cccs3)=NN2c2ccccc2)cc1 (stereo not drawn)
O=C(C[C@H]1C(=O)N(c2ccc(F)c(F)c2)C[C@@H]1Cc1ccccc1)Nc1ccccc1
COc1cccc(-c2nn(C)c3sc(C(=O)N4CCN(c5ccccc5)CC4)cc23)c1
Clc1cccc(-c2nc3nc4ccccc4nc3n2Cc2ccco2)c1
COC(=O)c1cccc(C(=O)N2CCCC(Nc3ccc4c(c3)OCCO4)C2)c1 (stereo not drawn)
COc1ccc(-c2noc(CSc3ccc(C)cc3)n2)cc1
O=C(CSCc1ccc(Cl)cc1)N1CCN(Cc2ccc3c(c2)OCO3)CC1
O=C1CC(NNc2ccccc2)C(=O)N1c1cccc(Cl)c1 (stereo not drawn)
COc1ccc(Nc2ncnc3sc(-c4ccccc4)cc23)c(OC)c1
O=C(N/N=C/c1ccccn1)c1cccc(NC(=O)c2ccc(Cl)cc2)c1
Cc1ccc(C2=NN(C)c3nc4ccccc4n3C2)cc1
CCC(c1nnnn1Cc1ccco1)N(CCc1ccccc1)Cc1cc2cccc(C)c2[nH]c1=O (stereo not drawn)
COc1ccccc1C(c1nnnn1C(C)(C)C)N1CCN(Cc2ccccc2)CC1 (stereo not drawn)
O=C(NC1Cc2ccccc2C1)c1cc(COc2cccc(C(F)(F)F)c2)on1
O=C1/C(=C/c2ccc3c(c2)OCO3)CCC/C1=C\c1ccc2c(c1)OCO2
COc1ccc([N+](=O)[O-])cc1-c1nc2ccccc2nc1-c1ccccc1
CC1CCN(C(=S)c2ccc(-c3ccc(Cl)cc3Cl)o2)CC1
COc1ccc(C(=O)Nc2ccccc2C(=O)N/N=C/c2ccccc2OC)cc1
COC(=O)Cn1cnc2scc(-c3ccc(C)c(C)c3)c2c1=O
COc1cccc(CN(C)C(=O)CC23CC4CC(CC(C4)C2)C3)c1OC
CC(C)(C)SCCSC1=CC(=O)CC(c2ccccc2)C1 (stereo not drawn)
Cc1ccc2c(c1)N(C(=O)CCC(=O)N1CCc3ccccc3C1)CCO2
COc1ccc(C(C)=O)cc1COc1ccc(Cl)c(C)c1
Cc1ccc(N2CCN(S(=O)(=O)c3ccc(F)cc3)CC2)c(C)c1
COc1cccc(OC)c1C(=O)Nc1sc2c(c1C(N)=O)CCCC2
O=C(Oc1ccc(Br)cc1C(=S)N1CCOCC1)c1cccc([N+](=O)[O-])c1
COc1ccc(C(CCN(Cc2ccc(OC)c(OC)c2)C(=O)CCl)c2ccccc2)cc1 (stereo not drawn)
CCCCN(Cc1ccccc1)C(=O)C1CCN(Cc2sccc2C)CC1
CCCCNC(=S)N/N=C1\CCCCc2ccccc21
COC(=O)C1=C(Nc2ccc(C)cc2)C=C(C)C(C(=O)OC)C1c1ccc(F)cc1 (stereo not drawn)
O=C1CC(c2ccccc2)=NN1c1ccc([N+](=O)[O-])cc1
Cc1cccc(C(=O)Nc2ccccc2N2CCN(c3ccc(F)cc3)CC2)c1
COc1cccc(COc2ccc(N(C)S(=O)(=O)c3ccccc3)cc2)c1
CCC1(C)Cc2c(sc3[nH]c(=S)n(Cc4ccccc4)c(=O)c23)CO1 (stereo not drawn)
COc1ccc(-c2oc(/N=C/N3CCCC3)c(C#N)c2-c2ccc(OC)cc2)cc1
CCCCC(=O)Nc1ccccc1N1CCN(c2ccc(F)cc2)CC1
COCCNc1cc(-c2ccccc2)nc2cc(-c3cccc(F)c3)nn12
COc1cc(Cl)ccc1OCc1cc(C(=O)N2CC[C@@H]3CCCC[C@H]3C2)no1
Cc1c(C(=O)Nc2ccccn2)oc2ccc(Br)cc12
FC(F)(F)c1cc(-c2ccco2)nc(NCc2ccc(Cl)cc2)n1
COc1ccc(OC)c(-c2csc(-c3cccs3)n2)c1
Clc1ccc(CSc2nnc(/C=C/c3ccccc3)o2)c(Cl)c1
COc1cccc2cc(C(C)N(CCCN3CCOCC3)C(=O)Nc3ccc(Cl)cc3)oc12 (stereo not drawn)
CC(C)(C)NC(=O)NC(=O)CN1CCC(Cc2ccccc2)CC1
CC1(C)CC(=O)CC2(C1)NCC(c1ccccc1Cl)c1c2[nH]c2ccccc12 (stereo not drawn)
COc1ccccc1/C=C/C=N/n1c(-c2ccc(Cl)cc2Cl)n[nH]c1=S
COc1ccc(-c2nc(CCNC(=O)c3ccc(Br)o3)cs2)cc1
O=C(Nc1nnc(SCc2ccc(Cl)cc2Cl)s1)C1COc2ccccc2O1 (stereo not drawn)
O=C(Nn1c(SCc2ccc([N+](=O)[O-])cc2)nc2ccccc2c1=O)c1ccc(F)cc1
O=C(COC(=O)/C(=C/c1cccs1)c1cccs1)NCc1ccccc1Cl
CCOC(=O)c1c(NC(=O)CSc2cn(CC)c3ccccc23)sc2c1CCC2
O=C(NCCCc1ccccc1)c1cc(COc2c(F)cccc2F)on1
Cc1cc(Cl)ccc1C(=O)C1CCCN(C(=O)CCN2CCCO2)C1 (stereo not drawn)
COc1ccccc1NC(=O)CSc1nc2sc(C)c(C)c2c(=O)n1Cc1ccco1
Cc1cc(OC(C)C(=O)Nc2ccc(S(=O)(=O)Nc3onc(C)c3C)cc2)cc(C)c1Cl (stereo not drawn)
COc1ccc(C(=O)NN2C(=O)C3C(c4ccccc4)C=CC(c4ccccc4)C3C2=O)cc1 (stereo not drawn)
COc1cc(Cl)c(C)cc1NC(=O)CSc1nnc(-c2ccco2)n1CC(C)C
Cc1csc(Nc2ccc(Cl)cc2)[n+]1-c1ccc(Cl)cc1
CCN(C(=O)COc1ccc(C(=O)c2ccccc2)cc1)c1ccccc1
O=C(NCCc1ccccc1)c1ccc2c(c1)N(Cc1ccccc1)CCS2
CCCCOC(=O)CCCc1ccc([N+](=O)[O-])cc1[N+](=O)[O-]

inhibition, active:
CCCCCCCCCCOC(=O)Cn1c(COc2ccc(C)cc2)[n+](C)c2ccccc21 60.5%
CCCCCCCCn1c2c(c(=N)c3c1CCC3)CCCC2 84%
Cc1cc(C)cc(NC(=O)CSCc2cnn(-c3ccccc3)c2-n2cccc2)c1 43%
O=C(CNCCC1=CCCCC1)Nc1ccccc1N1CCCCCC1 34.5%
CN(c1ccccc1)S(=O)(=O)c1cccc(NC(=O)Cc2c(F)cccc2Cl)c1 28.5%
Cc1[nH][nH]c(=O)c1C(c1ccc(-c2ccc(Cl)cc2)o1)c1c(C)[nH][nH]c1=O 38%
CCCCCCCCCCOC(=O)Cn1c(COc2cccc(OC)c2)[n+](C)c2ccccc21 70%
